The whole screen tested about 310,000 compounds, of which about 1,200 (0.39%) were called active. No rule for the calls is given here. These entries were drawn from the full list. Entries with a potency or affinity are not part of this list.
These molecules were tested against Large T antigen (Simian virus 40) (UniProt P03070) (assay: TAg ATPase/helicase activity blockers – biochemical (AID 1903)). Conditions: SV40 large T antigen ATPase/helicase inhibition assay; at 20 µM; hits give high values.
Chain of Large T antigen (Simian virus 40) (P03070 whole entry, looked up): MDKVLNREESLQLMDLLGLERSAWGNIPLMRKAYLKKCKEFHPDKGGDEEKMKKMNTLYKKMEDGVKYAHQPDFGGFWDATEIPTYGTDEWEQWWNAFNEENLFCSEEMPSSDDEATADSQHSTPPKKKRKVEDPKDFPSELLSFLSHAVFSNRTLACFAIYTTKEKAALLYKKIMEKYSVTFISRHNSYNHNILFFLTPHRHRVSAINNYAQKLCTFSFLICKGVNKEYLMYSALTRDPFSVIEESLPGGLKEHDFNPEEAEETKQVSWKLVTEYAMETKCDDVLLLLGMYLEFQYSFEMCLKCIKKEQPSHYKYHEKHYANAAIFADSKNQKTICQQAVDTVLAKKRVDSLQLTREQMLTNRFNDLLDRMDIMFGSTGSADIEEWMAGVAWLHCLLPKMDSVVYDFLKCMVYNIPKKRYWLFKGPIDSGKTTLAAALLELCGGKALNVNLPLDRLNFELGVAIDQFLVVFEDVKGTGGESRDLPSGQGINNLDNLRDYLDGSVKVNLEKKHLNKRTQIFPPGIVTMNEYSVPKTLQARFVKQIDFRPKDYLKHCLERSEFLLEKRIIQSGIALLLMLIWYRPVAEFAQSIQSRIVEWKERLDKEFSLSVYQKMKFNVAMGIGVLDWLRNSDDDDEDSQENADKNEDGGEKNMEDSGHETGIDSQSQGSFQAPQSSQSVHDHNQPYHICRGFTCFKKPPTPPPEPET

inhibition, inactive:
COc1ccccc1N1CCN(C(CNS(C)(=O)=O)c2cccnc2)CC1 (stereo not given) 10%
CCOC(=O)c1[nH]c(C)c(C(=O)N2CCN(c3ccc(F)cc3)CC2)c1C 27.5%
C/C(CC(=O)Nc1ccc2c(c1)OCCO2)=N\NC(=O)COc1cccc(C)c1 6.15%
O=C(COC(=O)[C@@H]1CCCN1S(=O)(=O)c1ccc(Cl)cc1)NC1CCS(=O)(=O)C1 (stereo not given in full) 1.86%
CCOc1ccc(/C=N/NS(=O)(=O)c2ccc(C)cc2)cc1OC 12.6%
Cc1ccc(C2C3=C(CCCC3=O)Nc3[nH]c(=S)[nH]c(=O)c32)cc1 (stereo not given) 23.7%
COC(=O)C1=C(C)Nc2[nH]c(=S)[nH]c(=O)c2C1c1ccc(O)cc1 (stereo not given) 26.6%
COC1Cc2ccccc2N(C(N)=O)c2ccccc21 (stereo not given) 11.8%
NS(=O)(=O)c1ccc(CCNC(=O)CSc2nc3ccccc3c3nc(CCN4CCCCC4)nn23)cc1 1.71%
COc1ccc(C2=CC3=C(Br)C(=O)C(C)(OC(=O)c4ccco4)C(=O)C3=CO2)cc1 (stereo not given) 50.8%
COc1ccc(C2=CC3=C(Br)C(=O)C(C)(OC(=O)c4cccs4)C(=O)C3=CO2)cc1 (stereo not given) 52.5%
COc1ccc2oc(C)c(C(=O)NN)c2c1 28.3%
O=C(NC1CCS(=O)(=O)C1)Oc1ccc(Cl)cc1 (stereo not given) 9.05%
O=C(NC1CCS(=O)(=O)C1)Oc1ccccc1 (stereo not given) 6.71%
O=[N+]([O-])c1ccccc1-c1cc(-c2ccccc2O)n[nH]1 5.15%
O=[N+]([O-])c1ccccc1-c1cc(-c2cc(Cl)ccc2O)n[nH]1 19%
O=C(OCC(=O)N1CCN(c2ccccc2)CC1)c1cccs1 3.9%
O=C(CSc1ccc(-c2nc3ccccc3[nH]2)cn1)Nc1ccc2c(c1)OCCO2 3.79%
CCN(c1ccc(NC(=O)COC(=O)c2ccc(C)s2)cc1)C(C)C 29.8%
CCOC(=O)c1c(N)sc(N)c1C(=O)OCC 36.6%
CCOC(=O)c1c(C)[nH]sc1=S 15%
O=C(NC(=S)Nc1ccccc1[N+](=O)[O-])c1cncc(Br)c1 7.4%
CCOc1ccc(Br)cc1S(=O)(=O)Nc1ccc(C(=O)Nc2ccccc2OC)cc1 11.7%
O=[N+]([O-])c1ccc2c(c1Nc1ccccc1Cl)=NC1(CCCCC1)N=2 14.5%
CCN(CC)C(=O)C(=O)c1cccn1-c1ccc(C#N)cc1 12.2%
O=C(Nc1ccccc1)c1ccc(NCC2CCCO2)c([N+](=O)[O-])c1 (stereo not given) 16.3%
CC(NC(=O)Nc1ccccc1O)(C(F)(F)F)C(F)(F)F 10.1%
COc1ccc(NC(=O)NC(C)(C(F)(F)F)C(F)(F)F)cc1 1.34%
O=C(Nc1ccccc1N1CCN(C(=O)c2ccc(Cl)cc2)CC1)c1cccnc1 -3.62%
Cc1noc(C)c1CS(=O)(=O)c1ccc([N+](=O)[O-])cc1 4.7%
CC/C(=N\Nc1nncc2ccccc12)c1ccc(F)cc1 0.15%
O=C1CC(N2CCN(c3ccc(F)cc3)CC2)C(=O)N1Cc1cccs1 (stereo not given) 7.54%
O=C(c1ccncc1)c1ccc(N2CCN(C3CC(=O)N(Cc4cccs4)C3=O)CC2)cc1 (stereo not given) 4.51%
COc1cc2c(cc1NC(=O)CSc1ccc(Cl)cc1)oc1ccccc12 20.1%
Cc1ccc(C(=O)CSc2nnc(-c3cccnc3)n2N)cc1 13.6%
O=C(COC(=O)CCC(NC(=O)OCc1ccccc1)C(=O)OCC(=O)Nc1ccccc1)Nc1ccccc1 (stereo not given) 9.57%
O=C(O)/C=C/C(=O)Nc1ccc(-n2nccc2C(F)(F)F)cc1 22.7%
O=C(NN1C(=O)/C(=C/c2cccc(O)c2)SC1=S)c1ccccc1O 0.53%
O=C(NN1C(=O)/C(=C/c2ccc(O)cc2)SC1=S)c1ccccc1O 38%
O=C1/C(=C\c2ccc(Br)cc2)SC(=S)N1NS(=O)(=O)c1ccccc1 5.34%
CC(/C=C1\SC(=S)N(NS(=O)(=O)c2ccccc2)C1=O)=C\c1ccccc1 28.2%
CCCC1NC(=S)N(C2CCCCC2)C1=O (stereo not given) 1.78%
Cc1ccc(-n2c(C)cc3c2CCCC3=O)cc1 17.7%
Cc1ccc(-c2cc3c(n2-c2ccc(C(=O)O)cc2)CCCC3=O)cc1 11%
CCC(C)(C)n1nnnc1C(c1ccccc1F)N1CCC(C(N)=O)CC1 (stereo not given) 8.52%
O=C(COc1ccc(Cl)cc1)NCc1nnc(SCC(=O)NC2CCCC2)o1 14.1%
COc1ccc2cc(C(=O)N3CCN(c4ccccc4OC)CC3)[nH]c2c1 2.37%
Cc1ccc2[nH]c3ccccc3c(=O)c2c1 4.82%
O=c1c2ccccc2[nH]c2ccccc12 7.79%
Cc1ccc(C)c(OC(=O)c2cccnc2Cl)c1C 25.3%
CCOCCn1c(SCc2ccccc2)nc2c1c(=O)[nH]c(=O)n2C 16.9%
CCOC(=O)C1C(c2ccccc2)C(C(=O)OCC)S(=O)(=O)C(CCN(CC)CC)S1(=O)=O (stereo not given) 4.87%
COC(=O)Cc1nnc(SCC(=O)Nc2ccccc2)c2ccccc12 11.3%
COc1ccc(NC(=O)Cn2c3ccccc3c3nc4n(c(=O)c32)CCS4)cc1OC 10.1%
O=C(Nc1ccccc1)Nc1snnc1C(=O)Nc1cccc(O)c1 10.9%
O=C(c1cc(-c2ccc(Cl)cc2)on1)N1CCOCC1 7.19%
O=C(c1nnsc1S(=O)(=O)c1ccc(Cl)cc1)N1CCOCC1 4.81%
Cc1nnsc1C(=O)Nc1ccc(Cl)cc1 3.36%
Clc1cccc(NCc2nnc(SCc3ccc(Cl)cc3Cl)o2)c1 0.46%
COc1ccc(/C=N/NC(=O)c2ccccc2OC)cc1COc1ccccc1[N+](=O)[O-] 1.66%

From PubChem BioAssay AID1903 (Southern Research Specialized Biocontainment Screening …, 2009)
